Shown are actives, neighbours in structure and some others; about 12% of the full set was active somewhere.
HP1b binding inh: inhibitors of HP1-beta chromodomain binding to methylated histone tails; AlphaScreen HP1-beta / biotin-H3K9me3 peptide binding; Potency, µM (doses to about 114 µM), inactives show top-dose activity change, negative = inhibition, most hits filed as inhibitors; actives 0.56% (n = 390,000); AID 540317; note: nearly all actives have a fitted effect of over 70% in size
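AlphaScreen: HP1-beta (50 nM) preformed 30 min with biotin-H3(1-18)K9me3 peptide (50 nM) in PBS pH 7.4, 0.01% Tween-20. Compound added for 30 min at RT, then streptavidin donor/nickel chelate acceptor beads (10 ug/mL) for 30 min.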
BAZ2B inh: BAZ2B (human) inhibition | AlphaScreen BAZ2B-H3K14Ac peptide displacement | Potency, µM (highest dose often 114 µM), for inactives: at the top dose activity change, negative = inhibition, hits mostly inhibitors | actives 4.4% (n = 360,000); note: % is set by controls: 0 for no effect and ±100 for the full control effect; nearly all actives have a fitted effect of over 60% in size
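Inhibition is scored as reduced AlphaScreen emission. The BAZ2B/b-H3(5-23)K14Ac complex (50 nM each) in PBS pH 7.4, 0.01% Tween-20 meets compound (up to 110 uM) for 30 min at RT before bead addition.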
JMJD2A Tudor inh: inhibitors of human JMJD2A Tudor domain. O75164. AlphaScreen JMJD2A-Tudor / H3K4me3 peptide binding. Potency, µM (top dose mostly 114 µM), for the others: at the top dose activity change, negative = inhibition, most hits filed as inhibitors. actives 4.4% (n = 390,000). AID 504339; note: % is set by controls: 0 for no effect and ±100 for the full control effect; nearly all actives have a fitted effect of over 50% in size
Target sequence (O75164 whole entry, looked up, the tested form may be a part): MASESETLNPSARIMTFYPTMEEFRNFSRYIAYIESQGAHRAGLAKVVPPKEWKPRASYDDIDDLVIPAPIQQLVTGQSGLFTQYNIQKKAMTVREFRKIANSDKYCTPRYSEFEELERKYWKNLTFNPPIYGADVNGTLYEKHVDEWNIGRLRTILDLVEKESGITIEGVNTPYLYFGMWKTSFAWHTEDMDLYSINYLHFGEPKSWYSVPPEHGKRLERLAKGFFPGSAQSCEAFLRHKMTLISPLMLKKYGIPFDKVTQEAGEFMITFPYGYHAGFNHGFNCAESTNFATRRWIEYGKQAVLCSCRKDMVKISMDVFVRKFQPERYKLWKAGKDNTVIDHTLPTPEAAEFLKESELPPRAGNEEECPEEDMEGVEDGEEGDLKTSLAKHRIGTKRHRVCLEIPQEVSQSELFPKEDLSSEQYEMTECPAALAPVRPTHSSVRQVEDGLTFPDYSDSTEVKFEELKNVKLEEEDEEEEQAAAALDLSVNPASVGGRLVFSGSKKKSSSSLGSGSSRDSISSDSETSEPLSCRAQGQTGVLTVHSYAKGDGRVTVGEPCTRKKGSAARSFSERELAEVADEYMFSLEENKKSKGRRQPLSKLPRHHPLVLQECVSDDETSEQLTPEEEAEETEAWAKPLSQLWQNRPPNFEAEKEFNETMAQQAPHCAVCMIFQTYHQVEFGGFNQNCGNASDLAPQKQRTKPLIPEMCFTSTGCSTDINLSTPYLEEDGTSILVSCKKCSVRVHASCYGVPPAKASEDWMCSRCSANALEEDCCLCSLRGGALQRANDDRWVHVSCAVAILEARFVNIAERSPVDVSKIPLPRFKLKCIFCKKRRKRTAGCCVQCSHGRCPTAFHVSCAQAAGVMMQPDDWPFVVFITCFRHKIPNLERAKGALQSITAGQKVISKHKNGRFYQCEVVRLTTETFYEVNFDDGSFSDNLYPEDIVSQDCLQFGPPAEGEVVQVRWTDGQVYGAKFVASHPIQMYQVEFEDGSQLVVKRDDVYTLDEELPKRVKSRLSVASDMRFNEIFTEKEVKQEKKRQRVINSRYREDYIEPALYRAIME
Sfp inh: blocks B. subtilis Sfp PPTase activity; Biochemical Sfp PPTase activity, qHTS; Potency, µM, without a hit: largest response in the series, negative = inhibition, hits mostly inhibitors; actives 3.5% (n = 310,000); AID 1490;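 note: the enzyme is Sfp with the accession as filed and its product quenches rhodamine fluorescence; 0% = enzyme reaction without inhibitor and -100% = no enzyme wells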
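After 15 min at room temperature with compound, 15 nM Sfp received 5 uM rhodamine-CoA plus 12.5 uM BHQ-2-ybbR (50 mM Hepes pH 7.6, 10 mM MgCl2). Rate came from the fluorescence difference over 30 min, ex 525/em 598 nm.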
PLK1 PBD block: PLK1 (human) polo-box domain binding inhibition; P53350; Plk1 PBD binding of FITC phosphopeptide, fluorescence polarization; Potency, µM, for the others: max response, negative = inhibition, usual class: inhibitors; actives 2.8% (n = 360,000); AID 720504; note: series mostly up to about 57 µM; % is set by controls: 0 for no effect and ±100 for the full control effect; nearly all actives have a fitted effect of over 65% in size
G9a block: G9a (human) methyltransferase inhibition; Q96KQ7; G9a H3K9 monomethylation, AlphaScreen, 2 h; Potency, µM (doses to about 102 µM), for inactives: top-dose activity, negative = inhibition, usual class: inhibitors; actives 8.8% (n = 350,000); note: % is set by controls: 0 for no effect and ±100 for the full control effect; nearly all actives have a fitted effect of over 75% in size
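Step 1: enzyme (final 20 nM) with compound, 15 min RT. Step 2: substrate peptide 500 nM and SAM 20 uM, 2 h RT. Step 3: anti-H3K9me1 antibody and AlphaScreen beads, 10 min, then plate read.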
The depositor's hits bear a star; ? = inconclusive; . = not tested or not shown; [ ] = dose if it differs, or a comment. Calls come from the whole dose curve; as a rule, active = well fitted curve in the direction sought with a large enough effect; inconclusive = small, poorly fitted or top-dose-only effect, or another doubt; inactive = no such curve, though single readings can be large; an effect the other way counts as inactive or inconclusive. Potency is the fitted concentration of half-maximal effect.

SMILES | HP1b binding inh | BAZ2B inh | JMJD2A Tudor inh | Sfp inh | PLK1 PBD block | G9a block
CCOC(=O)C1(Cc2cccc(OC)c2)CCCN(C(=O)CCN2CCCO2)C1 (stereo not given) | 4% | 1% | -18% | 15% | -14% | 22%
O=C(c1ccco1)N1CCC[C@@]2(CCN(c3ccccn3)C2)C1 | . | . | . | 6% | . | -13%[12.7 µM]
Cc1c(O)ccc(C(=O)CN2CCN(c3ccc(F)cc3)CC2)c1O | -5%[57 µM] | -35% | -33% | 10% | -14% | 45µM*
CC(=O)N=c1c(C#N)cc2c(=O)n3ccccc3nc2n1CCCOC(C)C | 69% | -3% | -13% | 89µM* | -26% | .
Cc1ccc(S(=O)(=O)Nc2ccc(NS(=O)(=O)c3ccc(C)cc3)c3ncccc23)cc1 | . | . | -18% | 14% | . | .
Cc1ccc(-c2nc3cnccn3c2Nc2ccc3c(c2)OCO3)o1 | -17% | 50µM* | ? | 35µM* | -19% | 32µM*
Cc1cc(C)c2nc(-c3ccccn3)cc(C(=O)NCCc3ccc(S(N)(=O)=O)cc3)c2c1 | 15% | 9% | -17% | 28µM* | 30µM* | 35µM*
COc1cc(OC)c2c(-c3ccccc3)cc(=O)oc2c1C(CCN1CCCC1)c1ccc2c(c1)OCO2 (stereo not given) | -9% | -38% | ? | ? | -21% | -47%[59 µM]
Cc1cccc2cc3c(N)c(C(=O)N4CCc5ccccc54)sc3nc12 | 25% | -7% | -22% | 1% | 1% | 1.4µM*
COc1cc(C(=O)Nc2ccc(N(C)C)cc2)cc(OC)c1OC | -5% | ? | ? | 2% | -1% | 45µM*
CNC(=O)C1CCN(C(=O)N2CC(C)Oc3ccc(Cl)cc32)CC1 (stereo not given) | -10% | ? | -33% | . | . | -10%[59 µM]
CN(CCC1CCCCO1)C(=O)CCc1nnc(Cc2c[nH]c3ccccc23)o1 (stereo not given) | 35% | -15% | -8% | 6% | 5% | 79µM*
O=C(O)c1csc(-c2ccc(Cl)cc2)n1 | -2% | ? | -21% | -9% | -15% | 56µM*
COc1ccc(CNc2cc(-c3ccccc3C)ncn2)c(OC)c1 | . | . | . | -28% | . | -2%[0.501 µM]
Cn1c2ccccc2c2nnc(SCC(=O)Nc3cccc(C(=O)O)c3)nc21 | 35% | -18% | -20% | 15% | -6% | 1%
Cc1ccc(-c2nn(-c3ccccc3)cc2C2SCC(=O)N2Cc2ccccc2)o1 (stereo not given) | ? | ? | ? | 22µM* | -29% | 10µM*
c1ccc(CNc2nc(NCc3ccccc3)c3ccccc3n2)cc1 | 3% | ? | -34% | 14µM* | -3% | ?
COC(=O)c1cc(CSc2nnc(NC3CCCCC3)s2)oc1C | 19% | ? | 89µM* | 32µM* | -11% | ?
COC(=O)/C=C1\S/C(=N/N=C/c2ccccc2)NC1=O | 13% | 0% | -21% | 2% | -16% | ?
CCCCCNC(=O)C(C#N)c1nc2ccccc2nc1N1CCCC1 (stereo not given) | 64% | -11% | -13% | 0% | -26% | ?
CCC(C)(C)NC(=O)CN(C(=O)c1csnn1)c1ccccc1-c1ccccc1 | -13% | 17% | ? | -1% | ? | .
Cc1occc1C(=O)n1cnc2ccccc21 | . | 11% | . | -12% | . | ?
COc1cccc2nc3cc(C)c(C)cc3nc12 | 6% | 3% | -20% | ? | 17µM* | -26%
Cc1ccc(S(=O)(=O)CC(=O)Nc2nnc(C(C)(C)C)s2)cc1 | -14% | 4% | ? | ? | ? | 22µM*
O=C(CCNS(=O)(=O)c1ccc(Br)cc1)NCC(c1cccs1)N1CCOCC1 (stereo not given) | . | . | . | . | -16% | .
SMILES | HP1b binding inh | BAZ2B inh | JMJD2A Tudor inh | Sfp inh | PLK1 PBD block | G9a block
O=C1[C@H]2[C@H]3[C@H](O)[C@H](O)C/C(=N/OC[C@@H](O)COCc4ccco4)[C@H]3CC[C@@H]2C(=O)N1Cc1ccccc1 | . | . | . | 8% | . | .
CCOC(=O)c1ccc(NC(=O)C(CC)Sc2nnc3c4ccccc4n(C)c3n2)cc1 (stereo not given) | 78% | 15% | -13% | . | . | 13%[59 µM]
CC(=O)Nc1cccc(-c2nnc(SCC(=O)c3cc([N+](=O)[O-])ccc3Br)o2)c1 | 20% | -33% | -21% | . | . | -8%[59 µM]
Cc1cccc(N2CCN(C(=O)c3ccc4c(c3)NC(=O)C(CSCc3cccc(F)c3)N4)CC2)c1C (stereo not given) | . | ? | . | 89µM* | . | 10µM*
CCCCCn1c(=O)[nH]c2cc(C(=O)NCc3ccccn3)ccc2c1=O | 11% | 79µM* | ? | -5% | -14% | 40µM*
COC(=O)c1c(NC(=S)Nc2ccc(F)cc2[N+](=O)[O-])sc2c1CCCCC2 | -31% | ? | ? | 14µM* | ? | 35µM*
CCOc1ccc(NC(=O)CSc2ncc(-c3ccc(F)cc3)n2Cc2ccco2)cc1 | -18% | 8.9µM* | -18%[11.4 µM] | 18% | -14% | ?
CCCOc1ccc(NC(=O)CC2C(=O)N(c3ccccc3)C(=O)N2CCC(C)C)cc1 (stereo not given) | 31% | -11% | -24% | . | . | -6%[59 µM]
COc1ccc(N/C(=C2\CCCC2=O)C2CCCCC2)cc1 | -11% | . | 56µM* | . | ? | .
CNCCCOc1cccc(OC(C)C)c1 | ? | 50µM* | 1.6µM* | -16% | -2% | 13µM*
COc1ccccc1OCC(=O)NCC1CCCN(C(=O)c2ccccc2SC)C1 (stereo not given) | 15% | -4% | ? | 10% | 3.4µM* | 18%
COc1cc(C2CC(=O)Oc3c2c(=O)[nH]c2ccccc32)cc(OC)c1OC (stereo not given) | 44% | -18% | 1% | . | . | -45%[59 µM]
Cc1ccc(C(=O)N/C(=C/c2ccc(N(C)C)cc2)C(=O)NCC2CCCO2)cc1 (stereo not given) | 1% | -4% | -30% | 7% | -7% | 28µM*
COc1ccc(CN2CCN(C(=O)c3cc(OC)c(OC)c(OC)c3)CC2)cc1OC | -52% | ? | 2.5µM* | -30% | 1% | 10µM*
O=[N+]([O-])c1cc([N+](=O)[O-])c(Oc2c(Cl)cccc2Cl)cc1NN1CCCCC1 | ? | ? | ? | 8% | -14% | 25µM*
COc1ccc2c(CCNC(N)=S)c[nH]c2c1 | -18% | 89µM* | 20µM* | 2% | 19µM* | -42%
O=C(NCCc1ccccc1)c1ccc2nc(-c3ccco3)c(-c3ccco3)nc2c1 | ? | 10µM* | 56µM* | 25µM* | ? | 1.4µM*
Cc1nc2ccccc2c(=O)n1/N=C/C=C/c1ccccc1 | 27% | -10% | -14% | 8% | 0% | -6%
Cc1ccc2c(n1)sc1c(-c3ccc(Br)cc3)c(C#N)c(N)nc12 | 55% | 5%[57.1 µM] | -10% | ? | -8% | -14%[12.7 µM]
CSc1ccc(CNC(=O)CCn2c(=O)c3cccn3c3ccc(F)cc32)cc1 | 28% | -12% | -13% | . | . | -3%[59 µM]
CCc1ccc(CNC(=O)c2sc3ncnc(N(C)C4CCCCC4)c3c2C)cc1 | 30% | 1% | -9% | . | . | 0%[59 µM]
O=C(CCCOc1ccccc1)Nc1ccc(S(=O)(=O)N2CCOCC2)cc1 | 11% | -2% | -9% | 10% | -3% | 9%
